Data on 18 compounds can be found in PubChem BioAssay (Tox21).

Test [1] is described as follows: qHTS assay to identify small molecule antagonists of the estrogen related receptor (ERR) signaling pathway from Tox21 library - cell viability counter screen (AID 1224834). Further: nearly all actives have a fitted effect of over 30% in size. Further: potency means the concentration at half of the fitted maximal effect. In short, it runs like this: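 CellTiter-Fluor fluorescence, read after 30 min at 37 C, measures viability of ERR cells. Cells plated at 2,000/well and incubated 6 h before pin-tool compound addition, then exposed 17.5 hours at 37 C.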

Test [2] is described as follows: qHTS assay to identify small molecule agonists of the constitutive androstane receptor (CAR) signaling pathway - cell viability counter screen (AID 1224836). Further: nearly all actives have a fitted effect of over 45% in size. Further: potency means the concentration at half of the fitted maximal effect. In short, it runs like this: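 Counter screen multiplexed with the CAR reporter readout: HepG2 cells co-transfected with hCAR and the CYP2B6-2.2kb construct receive a 15-concentration compound series and 0.75 uM PK11195 (final), then CellTiter-Fluor fluorescence is read after 23 h.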

Test [3] in a line: qHTS assay to identify small molecule antagonists of the constitutive androstane receptor (CAR) signaling pathway - cell viability counter screen (AID 1224837). Further: nearly all actives have a fitted effect of over 45% in size. Further: potency means the concentration at half of the fitted maximal effect. In short, it runs like this: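 Cytotoxicity counter-screen: CellTiter-Fluor fluorescence after 23 h compound exposure (15-point qHTS) in double-stable HepG2-CYP2B6-hCAR cells, with 50 nM CITCO added.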
On the technique in general: Quantitative high-throughput screening tests each substance at several concentrations.

The target in test [4] is Nuclear receptor subfamily 1 group I member 3 (Homo sapiens) (UniProt Q14994). Kind of test: qHTS assay to identify small molecule antagonists of the constitutive androstane receptor (CAR) signaling pathway (AID 1224838).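 Further: HepG2 cells stably expressing hCAR with CYP2B6 luciferase reporter stimulated by CITCO; nearly all actives have a fitted effect of over 40% in size.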 Further: potency means the concentration at half of the fitted maximal effect. The gist of the method:
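Antagonism measured as luciferase signal (ONE-Glo, 30 min, room temperature) in CAR-stimulated cells: HepG2-CYP2B6-hCAR double-stable line exposed 24 hr at 37 C to compound in a 15-point series plus 50 nM CITCO.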

Test [5] has the same target. As to the kind of experiment: qHTS assay to identify small molecule agonists of the constitutive androstane receptor (CAR) signaling pathway (AID 1224839). Further: nearly all actives have a fitted effect of over 15% in size. Further: potency means the concentration at half of the fitted maximal effect. The gist of the method:
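A 15-concentration quantitative screen uses HepG2 cells co-transfected stably with human CAR and CYP2B6-2.2kb reporter. Treatment lasts 24 h with 0.75 uM PK11195 final present; ONE-Glo luminescence is the signal.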

A short description of test [6]: qHTS assay to identify small molecule antagonists of the estrogen related receptor signaling pathway with the pleiotropic PPARgamma coactivator (PGC) from Tox21 10K library - cell viability counter screen (AID 1224840; active means well fitted cell-killing curve with a large enough effect in the repeat runs, not every such curve was filed as active; further: nearly all actives have a fitted effect of over 40% in size; further: potency means the concentration at half of the fitted maximal effect). The gist of the method:
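Counter-screen for cytotoxicity: after 17.5 h compound exposure at 37 C, CellTiter-Fluor reagent added to PGC/ERR cells for 30 min and fluorescence read. Cells were seeded at 2,000 per well 6 h before dosing.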

In test [7] the target is Thyrotropin receptor (Homo sapiens) (UniProt P16473). As to the kind of experiment: qHTS assay to identify small molecule agonists of the thyroid stimulating hormone receptor (TSHR) signaling pathway (AID 1224843; calls by dose curve; further: nearly all actives have a fitted effect of over 45% in size; further: potency means the concentration at half of the fitted maximal effect). In short, it runs like this:
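Agonist activity read as cAMP rise via d2/cryptate HTRF competition, 1 h room-temperature detection, in HEK293 cells expressing TSHR. Fifteen-point titrations, each run in triplicate, with a 30 min room-temperature incubation beforehand.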

In test [8] the target is Luciferin 4-monooxygenase (Photinus pyralis) (UniProt P08659). Kind of test: qHTS assay to identify small molecule inhibitors of firefly luciferase (AID 1224835). Further: series mostly up to about 120 µM; nearly all actives have a fitted effect of over 25% in size. In short, it runs like this: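 Inhibition of purified Photinus luciferase is measured by luminescence. Substrate levels (D-luciferin, ATP) sit at their KM values. Each compound is tested in a concentration series.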

Test [9] can be described thus: qHTS assay to identify small molecule agonists of the estrogen related receptor signaling pathway with the pleiotropic PPARgamma coactivator (PGC) from Tox21 10K library (AID 1224842). Further: nearly all actives have a fitted effect of over 15% in size. Further: potency means the concentration at half of the fitted maximal effect. The gist of the method:
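Luminescence from One-Glo (30 min, room temperature) measured after PGC/ERR cells had 18 h at 37 C with pinned compound (23 nL in DMSO). Cells had been seeded at 2,000 per well and pre-incubated 6 h.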

A short description of test [10]: qHTS assay to identify small molecule antagonists of the estrogen related receptor signaling pathway with the pleiotropic PPARgamma coactivator (PGC) from Tox21 10K library (AID 1224841; call rule not given here; further: series mostly up to about 92 µM; actives are mostly falling curves and most rising ones were filed inactive; nearly all actives have a fitted effect of over 50% in size). The gist of the method:
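Luminescence (One-Glo, 30 min at room temperature) after 18 h compound treatment at 37 C of PGC/ERR reporter cells plated at 2,000 cells/well and settled 6 h beforehand.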

Where “and” joins values, the source holds several entries; their conditions need not be identical. Identical values can stand only once. Results filed as inconclusive are left out. Calls of active or inactive are those of the source. Unless noted, the call rests on the fitted dose curve; in most records, active means well fitted curve in the direction sought with a large enough effect in the repeat runs; inconclusive means weak or mixed curves; inactive means no such curve, though single readings can be large; an effect the other way counts as inactive or inconclusive.

Nuclear receptor subfamily 1 group I member 3 (Homo sapiens), sequence (Q14994 whole entry, looked up): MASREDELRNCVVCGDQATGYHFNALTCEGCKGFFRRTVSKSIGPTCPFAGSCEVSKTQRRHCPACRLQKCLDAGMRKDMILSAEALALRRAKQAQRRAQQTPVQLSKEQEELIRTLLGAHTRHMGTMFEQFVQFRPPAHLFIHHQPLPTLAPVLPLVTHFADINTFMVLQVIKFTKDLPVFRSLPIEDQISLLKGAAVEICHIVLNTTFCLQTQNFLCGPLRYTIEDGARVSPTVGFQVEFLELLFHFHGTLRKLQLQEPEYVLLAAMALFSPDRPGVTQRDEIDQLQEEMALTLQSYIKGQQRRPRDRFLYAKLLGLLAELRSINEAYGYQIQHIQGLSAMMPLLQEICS
Thyrotropin receptor (Homo sapiens), sequence (P16473 whole entry, looked up): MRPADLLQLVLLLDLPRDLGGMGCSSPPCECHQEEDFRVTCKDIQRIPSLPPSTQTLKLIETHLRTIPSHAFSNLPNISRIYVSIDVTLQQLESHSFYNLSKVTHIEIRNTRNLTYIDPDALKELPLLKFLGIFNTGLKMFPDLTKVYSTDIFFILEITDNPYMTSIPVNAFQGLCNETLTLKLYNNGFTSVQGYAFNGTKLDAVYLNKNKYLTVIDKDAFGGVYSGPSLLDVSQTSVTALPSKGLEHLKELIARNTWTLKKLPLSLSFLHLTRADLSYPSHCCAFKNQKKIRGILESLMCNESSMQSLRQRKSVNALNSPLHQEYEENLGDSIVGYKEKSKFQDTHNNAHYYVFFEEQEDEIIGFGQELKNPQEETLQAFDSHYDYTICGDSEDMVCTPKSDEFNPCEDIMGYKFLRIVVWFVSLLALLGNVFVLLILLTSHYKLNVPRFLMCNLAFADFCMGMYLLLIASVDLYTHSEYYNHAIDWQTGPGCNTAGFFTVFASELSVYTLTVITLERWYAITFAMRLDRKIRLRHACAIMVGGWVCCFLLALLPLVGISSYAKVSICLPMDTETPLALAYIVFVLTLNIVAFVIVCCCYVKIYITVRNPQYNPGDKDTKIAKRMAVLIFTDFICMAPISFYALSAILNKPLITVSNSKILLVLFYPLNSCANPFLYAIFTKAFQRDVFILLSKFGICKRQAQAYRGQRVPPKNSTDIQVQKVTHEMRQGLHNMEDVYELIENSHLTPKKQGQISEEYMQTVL
Luciferin 4-monooxygenase (Photinus pyralis), sequence (P08659 whole entry, looked up): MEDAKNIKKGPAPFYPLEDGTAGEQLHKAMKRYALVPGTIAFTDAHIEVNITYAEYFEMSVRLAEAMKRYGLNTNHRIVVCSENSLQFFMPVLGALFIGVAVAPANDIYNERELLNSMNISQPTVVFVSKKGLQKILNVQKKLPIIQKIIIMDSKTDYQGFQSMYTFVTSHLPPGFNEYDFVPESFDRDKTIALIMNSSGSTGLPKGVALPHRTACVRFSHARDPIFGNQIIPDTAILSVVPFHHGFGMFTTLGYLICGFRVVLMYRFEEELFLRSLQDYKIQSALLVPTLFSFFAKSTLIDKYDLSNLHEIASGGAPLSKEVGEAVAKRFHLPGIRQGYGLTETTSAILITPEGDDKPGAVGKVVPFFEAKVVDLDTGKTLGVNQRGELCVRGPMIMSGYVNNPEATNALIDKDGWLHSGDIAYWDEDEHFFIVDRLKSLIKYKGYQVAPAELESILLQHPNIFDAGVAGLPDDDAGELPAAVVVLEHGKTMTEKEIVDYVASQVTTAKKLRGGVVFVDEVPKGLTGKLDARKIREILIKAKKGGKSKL

As to `CC(C)(C)c1ccc(CCOc2ncnc3ccccc23)cc1`, the Potency entry in [1], in [2], in test [3], in test [4], in test [5] and in test [6] was “inactive” in each case. Besides, the Potency result in test [7] is “inactive”.

Take `CCCCNC(=O)OCC#CI`: the Potency in test [1] was 54.2 µM (active) and 68.6 µM (active); in test [2], 30.6 µM (active); in test [4] it was 54.2 µM (active) and 24.3 µM (active); in [6], 68.2 µM (active) and 61.1 µM (active); in test [7], 8.59 µM (active) and 4.33 µM (active). Also, the Potency entry in test [8], in test [5] and in test [9] was “inactive” each time.

Take `C=C(C)C(=O)OCCCCOC(=O)C(=C)C`: the Potency entry in test [1], in [2], in test [3], in test [4], in test [5] and in test [6] was “inactive” in each case. Besides, the Potency entry in test [10], in test [9] and in test [7] was “inactive” each time.

On to `Cc1nc(N(C)C)nc(OC(=O)N(C)C)c1C`, for which the Potency result in test [1], in [8], in test [2], in [3], in [6] and in test [7] was “inactive” each time.

On to `C=CC(=O)OCC`, for which the Potency entry in test [1], in [2], in test [3], in test [4], in [5] and in test [6] was “inactive” each time.

With `O=C(O)C(O)C(O)C(=O)O` (stereo not drawn), the Potency result in [1], in test [8] and in test [6] was “inactive” in each case.

In the case of `C#CC(O)(C=CCl)CC` (stereo not drawn), the Potency entry in test [1], in [8], in test [2], in test [3], in test [6] and in test [7] was “inactive” in each case.

As to `Cc1nc2ccccc2c(=O)n1-c1ccccc1Cl`, the Potency in [1] was 21.2 µM (active); in test [3], 16.9 µM (active). The Potency result in test [8], in [4], in test [5], in [10] and in test [9] was “inactive” each time.

For the compound `COc1ccc(C(O)(c2cncnc2)C2CC2)cc1` (stereo not drawn), the Potency result in test [1], in test [2], in test [3], in [4], in [5] and in test [6] was “inactive” in each case. Also, the Potency result in [10], in [9] and in [7] was “inactive” throughout.

Take `O=[N+]([O-])/C=C/c1ccccc1`: the Potency is 19.6 µM (active) in [1]; 27.8 µM (active) and 24.3 µM (active) in test [2]; 30.6 µM (active) in test [3]; 24.7 µM (active) and 24.3 µM (active) in test [4]; 15.6 µM (active) and 24.3 µM (active) in test [6]; 9.85 µM (active) and 13.7 µM (active) in test [9]. Besides, the Potency entry in [5], in [10] and in [7] was “inactive” in each case.

Consider `COc1ccccc1N1CCNCC1`, for which the Potency entry in [1], in [8], in test [2], in [3], in test [6] and in [7] was “inactive” in each case.

Consider `O=P(OCC(Br)CBr)(OCC(Br)CBr)OCC(Br)CBr` (stereo not drawn), for which, in [1], the Potency is 49.2 µM (active) and 51.7 µM (active). The Potency result in test [8], in test [4], in test [5], in [6] and in [7] was “inactive” in each case.

For `CC[N+]1(CCOC(=O)C(O)(c2ccccc2)c2ccccc2)CCCCC1`, the Potency result in [1], in test [2], in test [3], in test [4], in [5] and in test [6] was “inactive” throughout. In test [7], the Potency result is “inactive”.

With `CC(O)CN1CCN(CC(=O)[O-])CCN(CC(=O)[O-])CCN(CC(=O)[O-])CC1.[Gd+3]` (stereo not drawn), the Potency entry in [1], in [8], in [2], in test [3], in test [6] and in test [7] was “inactive” in each case.

On to `C=CCN1C[C@H](C)N([C@H](c2ccc(C(=O)N(CC)CC)cc2)c2cccc(OC)c2)C[C@H]1C`, for which the Potency result in [1], in test [8], in [4], in [5], in test [6] and in test [9] was “inactive” in each case. In addition, the Potency result in [7] was “inactive”.

As for `C#C[C@]1(O)CC[C@H]2[C@@H]3CCC4=CC(=O)CCC4=C3C=C[C@@]21CC`, the Potency in test [1] is 21.1 µM (active). In addition, the Potency entry in test [2], in [3], in test [4], in test [5] and in [6] was “inactive” each time.

On to `c1ccc2c(c1)-c1cccc3cccc-2c13`, for which the Potency result in test [1], in [2], in [3], in test [4], in [6] and in [7] was “inactive” throughout. The Potency in test [5] was 34.7 µM (active) and 30.6 µM (active).

`CC(C)(C)N(NC(=O)c1ccc(Cl)cc1)C(=O)c1ccccc1`: the Potency is 12.1 µM (active) in test [1] and 8.58 µM (active) in [3]. Moreover, the Potency result in test [8], in test [4], in test [5], in [6], in test [10] and in test [9] was “inactive” in each case.
